Screens: PubChem, National Center for Advancing Translational Sciences (NCATS)
Compounds with a hit are over-represented: about 19% of the library has one in this group of screens.
ELG1 repair inh – inhibitors of ELG1-dependent DNA repair in HEK293T cells; actives 2.3% (n = 330,000); HEK293T ELG1-luciferase reporter, luminescence, 16 h; DNA damage induced by 5-fluorouridine; Potency, µM (titrated, usually from 46.1 µM), inactives show at the top dose activity change, negative = inhibition, hits mostly inhibitors; also: potency is read from the fitted curve at half-maximal effect; nearly all actives have a fitted effect of over 55% in size
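5-Fluorouridine DNA damage + compound/DMSO, 2,000 cells/well, 16 h, 37 °C/5% CO2. ONE-Glo, 30 min RT, luminescence. Readout = decrease in reporter signal.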
IL-1B inflam inh – inflammasome signaling inhibition, IL-1 beta readout; THP-1 LPS/ATP IL-1B secretion, AlphaLISA, 16 h; hits give low values; activity change, % at 57.5 µM; actives 4.7% (n = 360,000); in the data active = activity change below about -50%; inconclusive = mostly about -30% to -49%
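Secreted IL-1B measured by AlphaLISA bead assay after 16 h compound exposure of THP-1 cells; compounds (final up to 57.5 uM) added 1 h before LPS (250 ng/mL) and ATP (1.25 mM) stimulation; lower signal means less secretion.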
Giardia kill – Giardia lamblia killing; Giardia lamblia trophozoite viability; actives 0.15% (n = 340,000); activity change, % at 7.66 µM, hits read low; in the data active = activity change below about -80%; inconclusive = between about -30% and that limit;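 also: parasites exposed to compound for two days anaerobically before the ATP read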
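Luminescence from cellular ATP indicates surviving trophozoites (100 cells/well) following 48 hrs anaerobic compound treatment at 37 deg C; signal develops 15-30 min at room temperature.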
TDP1 inh – blocks human tyrosyl-DNA phosphodiesterase 1. actives 0.28% (n = 350,000). Q9NUW8. Potency, µM (series often up to 130 µM), for the others: at the top dose activity change, negative = inhibition, most hits filed as inhibitors. recombinant TDP1, AlphaScreen DNA substrate cleavage. AID 485290; also: potency is read from the fitted curve at half-maximal effect; nearly all actives have a fitted effect of over 40% in size
Target sequence (Q9NUW8 whole entry, looked up): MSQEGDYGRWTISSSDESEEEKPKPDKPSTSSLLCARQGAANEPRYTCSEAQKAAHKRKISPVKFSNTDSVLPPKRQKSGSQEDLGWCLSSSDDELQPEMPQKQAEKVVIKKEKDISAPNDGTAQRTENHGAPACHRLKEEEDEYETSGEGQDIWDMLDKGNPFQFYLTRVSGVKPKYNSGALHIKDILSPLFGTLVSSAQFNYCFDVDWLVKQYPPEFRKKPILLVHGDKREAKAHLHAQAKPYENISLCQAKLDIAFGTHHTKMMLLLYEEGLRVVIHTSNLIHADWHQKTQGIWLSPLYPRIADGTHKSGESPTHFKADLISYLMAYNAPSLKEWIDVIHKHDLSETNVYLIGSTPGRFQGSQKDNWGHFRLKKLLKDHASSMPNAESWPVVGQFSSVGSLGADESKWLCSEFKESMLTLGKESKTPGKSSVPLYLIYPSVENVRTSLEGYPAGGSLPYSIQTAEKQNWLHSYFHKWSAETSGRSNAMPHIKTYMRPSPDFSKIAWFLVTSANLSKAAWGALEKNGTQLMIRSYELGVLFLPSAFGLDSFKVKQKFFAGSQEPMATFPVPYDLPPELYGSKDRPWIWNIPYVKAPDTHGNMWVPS
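Compounds were preincubated with Tdp1 (1 nM final) for 15 min at room temperature before substrate (15 nM final) started a 5 min reaction; beads (10 ug/ml final) were then added for 10 min before AlphaScreen detection.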
DT40 TDP1 CPT – DT40-hTDP1 cell growth loss with CPT | Potency, µM (top dose mostly 46.2 µM), for the others: at the top dose activity change, negative = growth inhibition, usual class: inhibitors | actives 12% (n = 420,000) | AID 686979 | chicken DT40 Tdp1-/-;hTDP1 cells + 20 nM CPT, ATP luminescence, 48 h; also: potency is read from the fitted curve at half-maximal effect; nearly all actives have a fitted effect of over 55% in size
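Cell growth measured by CellTiter-Glo luminescence after a minimum 48 h, 37 C compound exposure with 20 nM CPT in Tdp1-knockout DT40 cells stably expressing hTDP1, seeded 400/well; qHTS titration format.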
TDP1 cell noCPT – qHTS for Inhibitors of human tyrosyl-DNA phosphodiesterase 1 (TDP1): qHTS in cells in absence of CPT; DT40 Tdp1-/- hTDP1 cells, no CPT, ATP luminescence, 48 h; Potency, µM (titrated, usually from 46.2 µM), for the others: top-dose activity change, negative = growth inhibition, usual class: inhibitors; actives 15% (n = 420,000); also: potency is read from the fitted curve at half-maximal effect; nearly all actives have a fitted effect of over 55% in size
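Compound effects on proliferation are scored in DT40 Tdp1-/-;hTDP1 cells in the absence of CPT. ATP levels (CellTiter-Glo luminescence) are recorded after a ≥48 hr, 37 °C incubation.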
* hit, by the source's call; [ ] = dose if it differs, or a comment. Unless noted, calls follow the shape of the dose curve; as a rule, active = well fitted curve in the direction sought with a large enough effect; inconclusive = small, poorly fitted or top-dose-only effect, or another doubt; inactive = no such curve, though single readings can be large; an effect the other way counts as inactive or inconclusive. % is scaled to controls: 0 for no effect and ±100 for the full control effect.

For CC1CC(C)CN(C(=O)c2ccc(NC(=O)c3ccc(=O)[nH]c3)cc2)C1 (stereo not given) the results were ELG1 repair inh inconclusive, IL-1B inflam inh 6, Giardia kill 3, TDP1 inh 1%, DT40 TDP1 CPT 0% and TDP1 cell noCPT -23%.
`CC(C)Cn1c(=O)c2sccc2n2c(CCCC(=O)NCCc3ccccc3)nnc12` gave TDP1 inh -3%, DT40 TDP1 CPT inconclusive and TDP1 cell noCPT inconclusive.
Screening COc1cc(OC)c(CN2CCc3c([nH]c4ccccc34)C2)cc1Br returned ELG1 repair inh -16%, IL-1B inflam inh 0, Giardia kill 7, DT40 TDP1 CPT inconclusive and TDP1 cell noCPT inconclusive.
COc1ccc(C2Nc3ccccc3C(=O)N2NS(=O)(=O)c2ccccc2)cc1 (stereo not given) was read as ELG1 repair inh -3%, IL-1B inflam inh 2, Giardia kill 0, TDP1 inh -1%, DT40 TDP1 CPT 15% and TDP1 cell noCPT -12%.
CCC(Sc1nc2ncccc2[nH]1)C(=O)Nc1ccccc1F (stereo not given) was read as TDP1 inh 6%, DT40 TDP1 CPT -24% and TDP1 cell noCPT inconclusive.
For Cc1noc2ncnc(SCc3ccc(C(F)(F)F)cc3)c12 the results were ELG1 repair inh -9%, IL-1B inflam inh inconclusive, Giardia kill -14, TDP1 inh -4%, DT40 TDP1 CPT inconclusive and TDP1 cell noCPT 16µM*.
`CNCC(C)COc1ccccc1OCc1ccccc1` (stereo not given) gave ELG1 repair inh -18%, IL-1B inflam inh -7, Giardia kill 3, TDP1 inh -5%, DT40 TDP1 CPT inconclusive and TDP1 cell noCPT inconclusive.
For CC(C)(C)c1ccc(NC(=O)COC(=O)c2ccccc2OCC(=O)Nc2ccc(Br)cc2)cc1 the results were DT40 TDP1 CPT 16µM* and TDP1 cell noCPT inconclusive.
Screening CS(=O)(=O)N(CC(=O)N/N=C/c1cc2c(cc1Br)OCO2)c1ccccc1Br returned ELG1 repair inh -27%, IL-1B inflam inh inconclusive, Giardia kill -3, TDP1 inh 4%, DT40 TDP1 CPT inconclusive and TDP1 cell noCPT 15µM*.
For COc1ccc2cc(C)c3nnc(SCC(=O)Nc4nc(-c5ccccc5)cs4)n3c2c1 the results were ELG1 repair inh -15%, IL-1B inflam inh 35, Giardia kill 6, TDP1 inh 2%, DT40 TDP1 CPT inconclusive and TDP1 cell noCPT 4.6µM*.
For COc1ccc(NC(=O)/C(C#N)=C\C=C\c2ccco2)cc1 the results were ELG1 repair inh inconclusive, IL-1B inflam inh -22, Giardia kill -21, TDP1 inh 3%, DT40 TDP1 CPT 8.2µM* and TDP1 cell noCPT 2.9µM*.
`Cc1ccc(OCc2cc(C(=O)N3CCCC(O)C3)no2)cn1` (stereo not given) gave ELG1 repair inh inconclusive, IL-1B inflam inh 24, Giardia kill 14, TDP1 inh 4%, DT40 TDP1 CPT 1% and TDP1 cell noCPT 0%.
`COC(=O)c1ccc(N2CCN(S(=O)(=O)c3ccc4ccccc4c3)CC2)c([N+](=O)[O-])c1` gave ELG1 repair inh -20%, IL-1B inflam inh -13, Giardia kill 72, TDP1 inh 4%, DT40 TDP1 CPT 16µM* and TDP1 cell noCPT 21µM*.
Cc1cccc(Cn2c(CNS(=O)(=O)c3ccc4c(c3)CCCC4)nc3cccnc32)c1 was read as TDP1 inh -1%, DT40 TDP1 CPT inconclusive and TDP1 cell noCPT 16µM*.
`COc1ccccc1CNC(=O)CCCn1nc(C)c2sc3ccccc3c2c1=O` gave TDP1 inh 0%, DT40 TDP1 CPT -18% and TDP1 cell noCPT -20%.
Screening CCc1ccc(-n2nc3ccc(NC(=O)c4ccc5c(c4)OCO5)cc3n2)cc1 returned ELG1 repair inh inconclusive, IL-1B inflam inh 8, Giardia kill 18, TDP1 inh 0%, DT40 TDP1 CPT 21µM* and TDP1 cell noCPT inconclusive.
For O=S(=O)(c1ccc(-c2ccccc2)cc1)N1CCOCC1 the results were IL-1B inflam inh 19, Giardia kill -13, TDP1 inh 0%, DT40 TDP1 CPT 4% and TDP1 cell noCPT 8%.
Cc1ccc(C(=O)c2cn[nH]c2-c2cc(Cl)ccc2O)cc1 was read as ELG1 repair inh 4%, IL-1B inflam inh 25, Giardia kill -1, TDP1 inh 10%, DT40 TDP1 CPT inconclusive and TDP1 cell noCPT inconclusive.
For Cc1cc(C(=O)NNc2ccc(C)c(C)c2)no1 the results were ELG1 repair inh 8.2µM*, IL-1B inflam inh 29, Giardia kill -16, TDP1 inh 8%, DT40 TDP1 CPT 3% and TDP1 cell noCPT -12%.
COc1ccc(-c2ccc(C(=O)NC3CCCCC3)c3occc23)c(C)c1 was read as IL-1B inflam inh -28, DT40 TDP1 CPT 21µM* and TDP1 cell noCPT 18µM*.
Cc1ccc(-n2ncc3c(=O)n(CC(=O)NCc4ccco4)cnc32)cc1 was read as ELG1 repair inh -7%, IL-1B inflam inh 21, Giardia kill 20, TDP1 inh 2%, DT40 TDP1 CPT inconclusive and TDP1 cell noCPT 23µM*.
`CN(C)c1ccc(Sc2ccc3nc(N)nc(N)c3c2)cc1` gave IL-1B inflam inh -15, DT40 TDP1 CPT 1.8µM* and TDP1 cell noCPT 0.65µM*.
Screening Cc1ccc(Sc2ncnc3onc(C)c23)cc1 returned ELG1 repair inh -16%, IL-1B inflam inh -16, Giardia kill -16, TDP1 inh -6%, DT40 TDP1 CPT inconclusive and TDP1 cell noCPT 21µM*.
For O=C(c1cccc(F)c1)N1CCC[C@@]2(CCN(c3ncccn3)C2)C1 the results were DT40 TDP1 CPT 3% and TDP1 cell noCPT -4%.
COC(=O)/C=C1\OCc2ccc(C)cc21 was read as IL-1B inflam inh -19, DT40 TDP1 CPT 14% and TDP1 cell noCPT 20%.
Screening COC(=O)c1ccc(CN2CCCC(C(=O)c3cc(F)ccc3OC)C2)cc1 (stereo not given) returned ELG1 repair inh -2%, IL-1B inflam inh 0, Giardia kill 11, DT40 TDP1 CPT inconclusive and TDP1 cell noCPT -28%.
COc1ccc(NC(=O)C2Cc3c(-c4ccc(NC(C)=O)cc4)ccnc3O2)cc1OC (stereo not given) was read as IL-1B inflam inh -30, DT40 TDP1 CPT inconclusive and TDP1 cell noCPT inconclusive.
